Assay [1] deals with Myc proto-oncogene protein (Homo sapiens) (UniProt P01106). Description: ATG_Myc_CIS: Attagene CIS-FACTORIAL HepG2 Assay for human Myelocytomatosis (Myc) Proto-Oncogene Transcription Factor (AID 2282990). As to conditions: HepG2, Attagene cis-reporter transcription factor activity; actives raise or lower the signal. An outline of the steps: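 Transiently transfected HepG2 cells bearing cis-promoter reporter units for endogenous transcription factors; 24 h exposure. Reporter mRNA measured by RT-PCR, 6-FAM primer extension, HpaI cut and capillary electrophoresis; bidirectional fit relative to DMSO.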
Sequence of Myc proto-oncogene protein (Homo sapiens) (P01106 whole entry, looked up): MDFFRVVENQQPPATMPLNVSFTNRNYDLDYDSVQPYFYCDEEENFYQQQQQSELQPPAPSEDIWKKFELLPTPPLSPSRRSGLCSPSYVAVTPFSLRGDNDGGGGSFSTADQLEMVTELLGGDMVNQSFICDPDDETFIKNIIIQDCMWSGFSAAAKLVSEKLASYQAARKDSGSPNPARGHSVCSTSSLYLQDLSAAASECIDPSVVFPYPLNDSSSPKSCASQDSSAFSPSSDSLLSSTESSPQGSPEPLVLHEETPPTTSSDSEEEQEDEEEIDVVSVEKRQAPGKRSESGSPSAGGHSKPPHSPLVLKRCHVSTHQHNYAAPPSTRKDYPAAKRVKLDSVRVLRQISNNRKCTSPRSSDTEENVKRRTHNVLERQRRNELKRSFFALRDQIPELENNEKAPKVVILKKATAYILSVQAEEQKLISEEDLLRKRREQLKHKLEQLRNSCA

Assay [2] in a line: ATG_NF_kB_CIS: Attagene CIS-FACTORIAL HepG2 Assay for human Nuclear Factor Kappa B (NF-kB) (AID 2282991). As to conditions: HepG2 Attagene cis-factorial NF-kB reporter mRNA; actives raise or lower the signal. An outline of the steps:
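Fluorescence of labelled RT-PCR products separated by capillary electrophoresis gives reporter mRNA levels from transfected HepG2 cells exposed 24 h; values are fitted in both directions relative to DMSO.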

Assay [3] is described as follows: ATG_NRF2_ARE_CIS: Attagene CIS-FACTORIAL HepG2 Assay for human Nuclear Factor Erythroid 2 Related Factor 2 (NFR2) response to Antioxidant Response Elements (ARE) (AID 2282992). As to conditions: HepG2 Attagene ARE/NRF2 reporter, transcription factor activity; actives raise or lower the signal. A digest of the protocol: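 Transient MRTU transfection of HepG2; 24 h compound exposure; TriZol RNA, RT with oligo(dT), PCR, 6-FAM primer extension, HpaI cut, CE. Bidirectional fit vs DMSO.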

Assay [4] can be described thus: ATG_Oct_MLP_CIS: Attagene CIS-FACTORIAL HepG2 Assay for human Octamer-Binding Transcription Factor (Oct) (AID 2282993). Particulars: HepG2 Attagene cis-factorial Oct reporter, mRNA; actives raise or lower the signal. An outline of the steps: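 Transient MRTU transfection of HepG2 → 24 h compound treatment → RNA isolation, reverse transcription, PCR → 6-FAM primer extension, HpaI digest → capillary electrophoresis. Activity fitted both directions against DMSO.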

Assay [5] addresses Cellular tumor antigen p53 (Homo sapiens) (UniProt P04637). Briefly: ATG_p53_CIS: Attagene CIS-FACTORIAL HepG2 Assay for human p53 Transcription Factor (AID 2282994). As to conditions: HepG2 p53 cis-element reporter, Attagene mRNA; actives raise or lower the signal. A digest of the protocol:
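HepG2, transient MRTU transfection (cis promoter elements, endogenous TFs); 24 h dosing; RNA isolation, RT-PCR, 6-FAM primer extension, HpaI digest, CE fluorescence; bidirectional fit vs DMSO.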

Assay [6] has as its target human RAR-related Orphan Receptor gamma (RORg), RORC (gene 6097) (UniProt P51449). Briefly: ATG_RORg_TRANS: Attagene TRANS-FACTORIAL HepG2 Assay for human RAR-related Orphan Receptor gamma (RORg) (AID 2283011; active means hit-call score of the fitted dose curve at least 0.9, where 1 is the maximum). A digest of the protocol: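 Readout: reporter transcript induction (RT-PCR, fluorescent primer extension, capillary electrophoresis) after 24 h compound exposure of transiently transfected HepG2 cells carrying a RORg-Gal4 chimera and GAL4-UAS reporters; DMSO served as baseline, with increasing signal fitted.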

Assay [7] addresses Nuclear receptor subfamily 1 group I member 2 (Homo sapiens) (UniProt O75469). Description: ATG_PXR_TRANS: Attagene TRANS-FACTORIAL HepG2 Assay for human Pregnane X Receptor (PXR) (AID 2283008; active means hit-call score of the fitted dose curve at least 0.9, where 1 is the maximum). A digest of the protocol: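 Read-out is fluorescence of labelled reporter cDNA fragments separated by capillary electrophoresis after RT-PCR and HpaI digestion. Source: HepG2 cells carrying PXR-GAL4/UAS reporter constructs, treated 24 h; activity fitted upward relative to DMSO.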

Assay [8] concerns the target human Retinoic Acid Receptor gamma (RARg), RARG (gene 5916) (UniProt P13631). Description: ATG_RARg_TRANS: Attagene TRANS-FACTORIAL HepG2 Assay for human Retinoic Acid Receptor gamma (RARg) (AID 2283009; active means hit-call score of the fitted dose curve at least 0.9, where 1 is the maximum). An outline of the steps: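 HepG2 transiently transfected with GAL4-UAS reporter units and chimeric NR-Gal4 constructs; 24 h compound exposure. Reporter mRNA quantified by RT-PCR, FAM labeling, HpaI digestion and capillary electrophoresis; gain-of-signal versus DMSO.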

The target of assay [9] is Retinoic acid receptor alpha (Homo sapiens) (UniProt P10276). Description: ATG_RARa_TRANS: Attagene TRANS-FACTORIAL HepG2 Assay for human Retinoic Acid Receptor alpha (RARa) (AID 2283005; active means hit-call score of the fitted dose curve at least 0.9, where 1 is the maximum). An outline of the steps: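 HepG2 transiently transfected with multiplex GAL4-UAS reporter units including a human RARa–GAL4 chimera; 24 h compound exposure. Reporter mRNA quantified by RT-PCR, 6-FAM labeling and capillary electrophoresis; gain of signal versus DMSO.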
Sequence of Retinoic acid receptor alpha (Homo sapiens) (P10276 whole entry, looked up, the tested form may be a part): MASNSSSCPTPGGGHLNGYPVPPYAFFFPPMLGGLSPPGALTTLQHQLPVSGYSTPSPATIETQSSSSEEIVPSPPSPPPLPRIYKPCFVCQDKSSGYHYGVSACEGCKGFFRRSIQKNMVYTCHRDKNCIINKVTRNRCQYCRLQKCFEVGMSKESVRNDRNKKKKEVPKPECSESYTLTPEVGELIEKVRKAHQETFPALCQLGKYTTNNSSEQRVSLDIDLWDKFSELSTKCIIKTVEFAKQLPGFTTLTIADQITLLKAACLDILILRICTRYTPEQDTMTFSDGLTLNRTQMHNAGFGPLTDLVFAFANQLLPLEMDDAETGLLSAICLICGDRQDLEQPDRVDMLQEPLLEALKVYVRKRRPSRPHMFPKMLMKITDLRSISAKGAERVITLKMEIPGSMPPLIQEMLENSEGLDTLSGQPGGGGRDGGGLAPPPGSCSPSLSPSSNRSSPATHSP

In assay [10] the target is human RAR-related Orphan Receptor beta (RORb), RORB (gene 6096) (UniProt Q92753). Briefly: ATG_RORb_TRANS: Attagene TRANS-FACTORIAL HepG2 Assay for human RAR-related Orphan Receptor beta (RORb) (AID 2283010; active means hit-call score of the fitted dose curve at least 0.9, where 1 is the maximum). An outline of the steps:
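HepG2 cells transiently transfected with GAL4-UAS reporter units expressing chimeric NR-Gal4 protein; reporter mRNA measured 24 h after dosing by RT-PCR, 6-FAM labelling and capillary electrophoresis. Gain-of-signal fitted relative to DMSO baseline.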

For assay [11], the target named is human Peroxisome Proliferator-activated Receptor alpha (PPARa), PPARA (gene 5465) (UniProt Q07869). Description: ATG_PPARa_TRANS: Attagene TRANS-FACTORIAL HepG2 Assay for human Peroxisome Proliferator-activated Receptor alpha (PPARa) (AID 2283001; active means hit-call score of the fitted dose curve at least 0.9, where 1 is the maximum). A digest of the protocol:
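HepG2 cells transiently transfected with multiplexed GAL4-UAS reporters driven by exogenous chimeric NR-Gal4 proteins; reporter mRNA measured after 24 h dosing. Read-out by RT-PCR, 6-FAM labelling, HpaI digestion and capillary electrophoresis; gain of signal versus DMSO.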

Assay [12] addresses human Peroxisome Proliferator-activated Receptor delta (PPARd), PPARD (gene 5467) (UniProt Q03181). Briefly: ATG_PPARd_TRANS: Attagene TRANS-FACTORIAL HepG2 Assay for human Peroxisome Proliferator-activated Receptor delta (PPARd) (AID 2283002; active means hit-call score of the fitted dose curve at least 0.9, where 1 is the maximum). An outline of the steps: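 HepG2 cells transiently transfected with GAL4-UAS multiplexed reporter units driven by exogenous chimeric NR-GAL4 proteins; 24 h compound exposure. Reporter mRNA measured by RT-PCR, 6-FAM primer extension, HpaI digestion and capillary electrophoresis; gain of signal fitted relative to DMSO.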

In assay [13] the target is Peroxisome proliferator-activated receptor gamma (Homo sapiens) (UniProt P37231). Description: ATG_PPARg_TRANS: Attagene TRANS-FACTORIAL HepG2 Assay for human Peroxisome Proliferator-activated Receptor-gamma (PPARg) (AID 2283007; active means hit-call score of the fitted dose curve at least 0.9, where 1 is the maximum). An outline of the steps:
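Twenty-four hours after chemical dosing of transiently transfected HepG2 cells, isolated RNA was converted to cDNA, reporter sequences amplified and 6-FAM-labelled, then HpaI-digested and analysed by capillary electrophoresis. Signal increase against DMSO was fitted.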

In assay [14] the target is human Retinoic Acid Receptor beta (RARb), RARB (gene 5915) (UniProt P10826). Briefly: ATG_RARb_TRANS: Attagene TRANS-FACTORIAL HepG2 Assay for human Retinoic Acid Receptor beta (AID 2283004; active means hit-call score of the fitted dose curve at least 0.9, where 1 is the maximum). A digest of the protocol: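 HepG2 cells transiently transfected with multiplexed GAL4-UAS reporter units expressing chimeric NR–Gal4 fusions; 24 h compound exposure. Reporter mRNA quantified by RT-PCR, 6-FAM labelling, HpaI digestion and capillary electrophoresis; gain-of-signal fitted against DMSO baseline.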
Sequence of human Retinoic Acid Receptor beta (RARb), RARB (gene 5915) (P10826 whole entry, looked up, the tested form may be a part): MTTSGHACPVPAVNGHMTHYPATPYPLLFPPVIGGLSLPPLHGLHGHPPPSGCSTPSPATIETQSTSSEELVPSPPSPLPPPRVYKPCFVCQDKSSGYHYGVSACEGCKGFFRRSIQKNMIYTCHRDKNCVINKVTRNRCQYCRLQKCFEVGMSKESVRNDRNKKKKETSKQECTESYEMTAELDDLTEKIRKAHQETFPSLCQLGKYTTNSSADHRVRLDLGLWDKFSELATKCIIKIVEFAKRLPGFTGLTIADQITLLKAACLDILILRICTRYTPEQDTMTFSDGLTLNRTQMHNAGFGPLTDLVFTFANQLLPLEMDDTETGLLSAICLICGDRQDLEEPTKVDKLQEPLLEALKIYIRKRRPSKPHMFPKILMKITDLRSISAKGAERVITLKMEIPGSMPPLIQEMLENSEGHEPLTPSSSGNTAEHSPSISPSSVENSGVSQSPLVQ

Results filed as inconclusive are left out. Activity calls are given as the source filed them. How the source made its calls, unless noted: active means hit-call score of the fitted dose curve at least 0.9, where 1 is the maximum; inactive means score below 0.9.

Sequence of human Retinoic Acid Receptor gamma (RARg), RARG (gene 5916) (P13631 whole entry, looked up, the tested form may be a part): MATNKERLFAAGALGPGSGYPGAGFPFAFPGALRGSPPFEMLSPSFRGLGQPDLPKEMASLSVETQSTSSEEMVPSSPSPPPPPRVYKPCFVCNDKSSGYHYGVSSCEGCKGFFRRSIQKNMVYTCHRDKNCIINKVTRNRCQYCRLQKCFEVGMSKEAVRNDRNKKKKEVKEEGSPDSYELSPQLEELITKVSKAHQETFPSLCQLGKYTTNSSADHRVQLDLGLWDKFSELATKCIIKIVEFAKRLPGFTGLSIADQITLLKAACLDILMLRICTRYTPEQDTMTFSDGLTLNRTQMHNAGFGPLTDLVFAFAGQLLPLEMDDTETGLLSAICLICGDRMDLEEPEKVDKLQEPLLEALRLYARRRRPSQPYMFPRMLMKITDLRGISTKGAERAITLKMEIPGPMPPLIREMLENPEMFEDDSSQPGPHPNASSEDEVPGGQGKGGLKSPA
Sequence of Nuclear receptor subfamily 1 group I member 2 (Homo sapiens) (O75469 whole entry, looked up, the tested form may be a part): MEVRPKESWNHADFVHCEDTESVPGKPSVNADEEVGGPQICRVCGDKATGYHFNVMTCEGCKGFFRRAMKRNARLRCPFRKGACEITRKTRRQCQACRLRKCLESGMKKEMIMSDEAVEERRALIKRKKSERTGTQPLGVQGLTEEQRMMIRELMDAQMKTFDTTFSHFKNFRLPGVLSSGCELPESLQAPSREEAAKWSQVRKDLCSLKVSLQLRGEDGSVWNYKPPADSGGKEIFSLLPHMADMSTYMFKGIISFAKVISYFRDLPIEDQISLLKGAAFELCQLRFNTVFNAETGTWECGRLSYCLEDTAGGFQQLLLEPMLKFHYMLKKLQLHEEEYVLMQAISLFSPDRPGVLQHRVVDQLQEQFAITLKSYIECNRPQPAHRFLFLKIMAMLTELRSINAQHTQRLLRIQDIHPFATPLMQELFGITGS
Sequence of Peroxisome proliferator-activated receptor gamma (Homo sapiens) (P37231 whole entry, looked up): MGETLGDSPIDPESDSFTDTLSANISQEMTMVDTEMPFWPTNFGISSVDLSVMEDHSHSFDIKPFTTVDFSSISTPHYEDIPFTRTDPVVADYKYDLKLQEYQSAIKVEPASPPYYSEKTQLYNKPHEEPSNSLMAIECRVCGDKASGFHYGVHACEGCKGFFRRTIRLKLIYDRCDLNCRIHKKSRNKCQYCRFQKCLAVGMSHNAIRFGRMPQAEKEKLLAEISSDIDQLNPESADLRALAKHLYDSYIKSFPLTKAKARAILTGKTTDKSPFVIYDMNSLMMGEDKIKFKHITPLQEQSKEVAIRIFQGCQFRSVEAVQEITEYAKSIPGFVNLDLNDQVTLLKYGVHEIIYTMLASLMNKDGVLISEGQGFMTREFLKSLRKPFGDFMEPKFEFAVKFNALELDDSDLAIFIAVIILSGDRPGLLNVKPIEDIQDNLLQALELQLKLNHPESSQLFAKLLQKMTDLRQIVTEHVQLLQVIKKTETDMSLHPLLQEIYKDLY
Sequence of human RAR-related Orphan Receptor beta (RORb), RORB (gene 6096) (Q92753 whole entry, looked up, the tested form may be a part): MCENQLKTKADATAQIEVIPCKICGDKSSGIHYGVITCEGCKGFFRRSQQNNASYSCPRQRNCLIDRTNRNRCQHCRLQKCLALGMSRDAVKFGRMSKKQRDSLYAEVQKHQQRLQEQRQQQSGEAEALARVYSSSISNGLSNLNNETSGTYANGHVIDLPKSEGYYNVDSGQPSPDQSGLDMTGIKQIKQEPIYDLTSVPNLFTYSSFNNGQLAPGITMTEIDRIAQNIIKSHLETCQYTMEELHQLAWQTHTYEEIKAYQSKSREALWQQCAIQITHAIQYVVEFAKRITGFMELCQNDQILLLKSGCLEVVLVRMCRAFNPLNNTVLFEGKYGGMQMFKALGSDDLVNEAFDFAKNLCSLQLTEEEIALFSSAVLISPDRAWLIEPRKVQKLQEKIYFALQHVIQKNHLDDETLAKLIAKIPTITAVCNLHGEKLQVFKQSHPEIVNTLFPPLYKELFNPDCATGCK
Sequence of human RAR-related Orphan Receptor gamma (RORg), RORC (gene 6097) (P51449 whole entry, looked up, the tested form may be a part): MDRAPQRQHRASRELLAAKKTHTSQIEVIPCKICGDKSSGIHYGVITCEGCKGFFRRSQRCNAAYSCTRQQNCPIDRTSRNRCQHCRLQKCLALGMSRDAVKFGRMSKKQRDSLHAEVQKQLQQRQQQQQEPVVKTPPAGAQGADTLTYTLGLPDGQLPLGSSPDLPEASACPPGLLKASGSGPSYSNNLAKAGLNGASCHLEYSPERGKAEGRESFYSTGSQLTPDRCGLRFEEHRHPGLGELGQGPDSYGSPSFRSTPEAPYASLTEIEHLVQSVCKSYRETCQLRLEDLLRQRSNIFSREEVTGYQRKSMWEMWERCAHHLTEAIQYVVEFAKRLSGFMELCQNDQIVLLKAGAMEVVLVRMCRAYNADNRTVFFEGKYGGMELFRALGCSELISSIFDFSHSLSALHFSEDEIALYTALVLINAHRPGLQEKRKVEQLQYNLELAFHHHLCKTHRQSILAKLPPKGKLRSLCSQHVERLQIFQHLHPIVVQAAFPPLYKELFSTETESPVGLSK
Sequence of human Peroxisome Proliferator-activated Receptor alpha (PPARa), PPARA (gene 5465) (Q07869 whole entry, looked up, the tested form may be a part): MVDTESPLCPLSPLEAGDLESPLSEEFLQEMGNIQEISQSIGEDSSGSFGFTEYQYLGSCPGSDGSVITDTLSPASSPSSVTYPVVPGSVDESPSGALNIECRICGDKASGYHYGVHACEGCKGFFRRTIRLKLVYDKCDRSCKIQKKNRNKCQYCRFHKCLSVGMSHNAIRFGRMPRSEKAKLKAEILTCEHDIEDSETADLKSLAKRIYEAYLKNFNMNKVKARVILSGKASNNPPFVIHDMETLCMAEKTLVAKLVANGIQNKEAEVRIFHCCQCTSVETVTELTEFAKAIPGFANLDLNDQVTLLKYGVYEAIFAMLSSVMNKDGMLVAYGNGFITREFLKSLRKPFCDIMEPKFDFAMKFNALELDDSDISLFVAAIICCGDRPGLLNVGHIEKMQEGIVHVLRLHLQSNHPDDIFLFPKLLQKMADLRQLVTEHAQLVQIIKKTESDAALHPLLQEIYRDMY
Sequence of Cellular tumor antigen p53 (Homo sapiens) (P04637 whole entry, looked up): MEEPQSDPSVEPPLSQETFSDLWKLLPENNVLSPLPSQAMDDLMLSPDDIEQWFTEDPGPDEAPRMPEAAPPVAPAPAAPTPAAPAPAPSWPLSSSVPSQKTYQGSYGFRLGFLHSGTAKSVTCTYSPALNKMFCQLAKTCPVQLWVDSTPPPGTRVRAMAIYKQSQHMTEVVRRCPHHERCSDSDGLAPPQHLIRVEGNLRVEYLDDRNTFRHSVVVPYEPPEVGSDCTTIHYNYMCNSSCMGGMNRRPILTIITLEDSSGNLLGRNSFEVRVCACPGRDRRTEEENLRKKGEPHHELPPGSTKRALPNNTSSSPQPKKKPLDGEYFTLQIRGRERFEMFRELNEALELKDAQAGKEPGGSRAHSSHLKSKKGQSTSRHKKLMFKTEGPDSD

For the molecule `CC(=O)c1ccccn1`, the result in assay [1], in assay [2], in assay [3], in assay [4], in [5] and in assay [6] was inactive.
As to `CN(C)CCOc1ccc(/C(=C(/CCCl)c2ccccc2)c2ccccc2)cc1`, the molecule was classed as inactive in assay [1], in assay [2], in [4], in assay [5], in [7] and in assay [8]. Further, in assay [3], the AC50 (in general, the midpoint of the concentration-response curve, whichever way the signal moves) is 2.47 µM (active).
`O=C(O)COCC(=O)O`: the call in [1], in assay [2], in assay [3], in [4], in assay [5] and in [9] was inactive. The call in assay [7] and in assay [10] was inactive.
`C1CCCCC1`: the call in [1], in assay [2], in [3], in assay [4], in assay [5] and in assay [7] was inactive. Besides, the molecule was called inactive in assay [10] and in assay [6].
Consider `COc1ccc(COC(C)=O)cc1`, for which the molecule was called inactive in [1], in [2], in assay [3], in [4], in assay [11] and in [12].
With `O=CCc1ccccc1`, the molecule was classed as inactive in assay [1], in assay [2], in assay [3], in [4], in [5] and in assay [8]. Moreover, the molecule was called inactive in assay [6]. The concentration at half-maximal activity (AC50) in assay [13] is 22.9 µM (active).
Regarding `OCCCCC(O)CO` (stereo not given), the result in [1], in assay [2], in assay [3], in assay [4], in assay [5] and in assay [14] was inactive. For the same molecule, the result in [9], in assay [7], in assay [10] and in [6] was inactive.
With `CCCCCCCCCC(=O)OC`, the outcome in assay [1], in [2], in [3], in assay [4], in assay [11] and in assay [7] was inactive. In [6], the molecule was called inactive. The half-maximal activity concentration (AC50) in [13] is 57.1 µM (active).
As to `CCOc1ccc(NC(=O)CC(C)O)cc1` (stereo not given), the result in [1], in assay [2], in assay [3], in [4], in [5] and in assay [14] was inactive. For the same molecule, the molecule was classed as inactive in assay [9], in assay [13], in assay [7] and in assay [6].
In the case of `Cc1ccc(-c2ccccc2)cc1`, the molecule was called inactive in assay [1], in assay [2], in assay [3], in assay [4], in [5] and in assay [7].
Turning to `CCCCC(CC)C(=O)OC(C)C` (stereo not given), the molecule was classed as inactive in assay [1], in [2], in assay [3], in assay [4], in [5] and in assay [14]. Also, the molecule was classed as inactive in [13], in assay [7] and in assay [10].
For `COc1ccc(CCO)cc1`, the call in assay [1], in assay [2], in [3], in assay [4], in assay [11] and in [14] was inactive. Besides, the result in assay [13] and in assay [8] was inactive.
Turning to `C[C@H]1C[C@@H](O)CC(C)(C)C1`, the call in assay [1], in [2], in [3], in assay [4], in assay [5] and in assay [14] was inactive. Also, the outcome in [9], in [13], in assay [7], in assay [8] and in assay [10] was inactive.

The record behind these values is PubChem BioAssay (EPA / NIEHS).
